Values joined by “and” are separate entries in the source; they are usually repeats but may differ in a detail not shown here. Equal values may be shown once. In all, about 350,000 compounds went through this assay and about 5,500 (1.6%) were called active. This is one part of a sample in which actives are shown more often than they occur.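 The calls were made as follows: active = significant combined selectivity score with lowered wild-type GFP, culture density cut under 30%, mutant RFP and density less affected; inactive = any of these conditions unmet.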
Assay: reduced GFP signal of wild-type E. coli, primary screen, bacterial rRNA inhibitor project, GFP/RFP fluorescence, OD600, single point (AID 720706)
Settings: E. coli WT GFP vs humanized-ribosome RFP mutants, 24 h; GFP signal change (wild-type ribosome): stronger effect = lower value, concentration not given here unless noted; OD600 change: measured here: OD600 growth unless noted; RFP signal change: measured here: RFP humanized mutant strains, concentration not given here unless noted

Q: For `CCOc1ccc(-c2cc(C)[n+](CCN(CC)CC)c(-c3ccc(OCC)cc3)c2)cc1`, which GFP signal change (wild-type ribosome) is on record?
A: -47.8% (active)

Q: And the OD600 change?
A: -15.2%

Q: What about the RFP signal change of the same compound?
A: -13.2%

Q: Which results are given for `COC(=O)[C@@H]1[C@@H](CO)[C@@H]2Cn3c(ccc(-c4ccc(F)cc4)c3=O)[C@H]1N2C(C)=O`?
A: GFP signal change (wild-type ribosome): -1.54% (inactive); OD600 change: -1.06%; RFP signal change: -2.02%

Q: For `CCN(CC)c1ccc([N+](=O)[O-])c2cccnc12`, which GFP signal change (wild-type ribosome) is on record?
A: -44.1% (inactive)

Q: And the OD600 change?
A: -57.8%

Q: What about the RFP signal change of the same compound?
A: -2.59%

Q: Which GFP signal change (wild-type ribosome) does the source give for `O=[N+]([O-])c1cnc2ccc3ccccc3c2c1` here?
A: -67.7% (inactive)

Q: And the OD600 change?
A: -75.7%

Q: And the RFP signal change?
A: -31.1%

Q: With `CCC(C)NC1(c2ccccc2)CCCCC1` (stereo not given) as the compound, how does the GFP signal change (wild-type ribosome) read?
A: 11.4% (inactive)

Q: What about the OD600 change of the same compound?
A: 7.39%

Q: And the RFP signal change?
A: 4.1%

Q: For `C/C(=N/O)c1ccc2ccc3ccccc3c2c1`, which GFP signal change (wild-type ribosome) is on record?
A: -48% (active)

Q: What about the OD600 change of the same compound?
A: -16.4%

Q: What about the RFP signal change of the same compound?
A: -10.4%

Q: For `CN(c1ccccc1)c1ccc([N+](=O)[O-])c2nonc12`, which GFP signal change (wild-type ribosome) is on record?
A: -8.38% (active)

Q: What about the OD600 change of the same compound?
A: -3.73%

Q: And the RFP signal change?
A: -4.23%

Q: Which GFP signal change (wild-type ribosome) does the source give for `COC(=O)[C@@H]1[C@@H](CO)[C@@H]2Cn3c(ccc(C4=CCCCC4)c3=O)[C@H]1N2CC1CC1` here?
A: -0.199% (inactive)

Q: And the OD600 change?
A: -2.21%

Q: And the RFP signal change?
A: -0.887%

Q: For `Brc1ccc2c(c1)CNCc1cnnn1-2`, which GFP signal change (wild-type ribosome) is on record?
A: 21.4% [stronger effect = lower value, DMSO median 0, no signal -100] (inactive)

Q: And the OD600 change?
A: 6.17% [measured here: OD600 growth, DMSO median 0, no signal -100]

Q: And the RFP signal change?
A: 0.786% [measured here: RFP humanized mutant strains, DMSO median 0, no signal -100, concentration not given here]

Q: With `FC(F)(F)CN1CC2C(c3ccc(Br)cc3)C(C1)N2CC1CC1` (stereo not given) as the compound, how does the GFP signal change (wild-type ribosome) read?
A: -5.85% [stronger effect = lower value, DMSO median 0, no signal -100] (inactive)

Q: What about the OD600 change of the same compound?
A: -3.54% [measured here: OD600 growth, DMSO median 0, no signal -100]

Q: And the RFP signal change?
A: -0.25% [measured here: RFP humanized mutant strains, DMSO median 0, no signal -100, concentration not given here]

Q: Which GFP signal change (wild-type ribosome) does the source give for `C[C@]12CCC3C(CC[C@H]4[C@H](O)[C@H](O)CC[C@]34C)C1CCC2=O` (stereo not given in full) here?
A: -22.2% (inactive)

Q: What about the OD600 change of the same compound?
A: -18.8%

Q: And the RFP signal change?
A: 3.96%

Q: Which GFP signal change (wild-type ribosome) does the source give for `FC(F)(F)CN1CC2NC(C1)C2c1ccc(Br)cc1` (stereo not given) here?
A: -1.54% [stronger effect = lower value, DMSO median 0, no signal -100] (inactive)

Q: What about the OD600 change of the same compound?
A: -0.568% [measured here: OD600 growth, DMSO median 0, no signal -100]

Q: What about the RFP signal change of the same compound?
A: -0.0575% [measured here: RFP humanized mutant strains, DMSO median 0, no signal -100, concentration not given here]

Q: With `COc1ccccc1CN1[C@@H](CO)[C@@H](c2ccccc2)C12CN(C(=O)Cc1ccccc1)C2` as the compound, how does the GFP signal change (wild-type ribosome) read?
A: -13.7% [stronger effect = lower value, DMSO median 0, no signal -100] (inactive)

Q: And the OD600 change?
A: -27.1% [measured here: OD600 growth, DMSO median 0, no signal -100]

Q: And the RFP signal change?
A: -0.899% [measured here: RFP humanized mutant strains, DMSO median 0, no signal -100, concentration not given here]

Q: Which results are given for `O=C1CC(=O)N(Cc2ccccc2)C(=O)N1CCCCCCN1C(=O)CC(=O)N(Cc2ccccc2)C1=O`?
A: GFP signal change (wild-type ribosome): -23.4% (active); OD600 change: 8%; RFP signal change: -3.78%

Q: With `CS(=O)(=O)N1CCC2CCNC2C1` (stereo not given) as the compound, how does the GFP signal change (wild-type ribosome) read?
A: -44.3% [stronger effect = lower value, DMSO median 0, no signal -100] (inactive)

Q: And the OD600 change?
A: -74.4% [measured here: OD600 growth, DMSO median 0, no signal -100]

Q: And the RFP signal change?
A: -13% [measured here: RFP humanized mutant strains, DMSO median 0, no signal -100, concentration not given here]

Q: What does the source list for `C[C@]12CCC3C(CC[C@H]4C[C@@H](O)CC[C@]34C)C1C[C@@H](O)[C@H]2O` (stereo not given in full)?
A: GFP signal change (wild-type ribosome): -1.03% (inactive); OD600 change: 2.49%; RFP signal change: 0.13%

Q: For `O=C(Cc1ccccc1)N1CCCCN2[C@H](C1)[C@H](c1ccc(C#CC3(O)CCCC3)cc1)[C@@H]2CO`, which GFP signal change (wild-type ribosome) is on record?
A: -0.103% (inactive)

Q: What about the OD600 change of the same compound?
A: -5.65%

Q: And the RFP signal change?
A: -2.06%

Q: For `C=CCN1[C@@H]2CN(S(C)(=O)=O)C[C@H]1C2c1ccc(Br)cc1` (stereo not given in full), which GFP signal change (wild-type ribosome) is on record?
A: 0.44% [stronger effect = lower value, DMSO median 0, no signal -100] (inactive)

Q: And the OD600 change?
A: -2.24% [measured here: OD600 growth, DMSO median 0, no signal -100]

Q: And the RFP signal change?
A: 0.309% [measured here: RFP humanized mutant strains, DMSO median 0, no signal -100, concentration not given here]

Q: With `COC(=O)[C@@H]1[C@@H](CO)[C@@H]2Cn3c(ccc(-c4cccc(C(=O)N(C)C)c4)c3=O)[C@H]1N2C(=O)NC(C)C` as the compound, how does the GFP signal change (wild-type ribosome) read?
A: 1.25% (inactive)

Q: And the OD600 change?
A: 8.61%

Q: What about the RFP signal change of the same compound?
A: -0.784%

Q: What does the source list for `CC12CCC3C(CCC4CC(=O)CCC43C)C1CC(=NO)C2=O` (stereo not given)?
A: GFP signal change (wild-type ribosome): -22% (active); OD600 change: -9.98%; RFP signal change: 4.28%

Q: With `CN(C)CC1Oc2ccccc2OC1(O)c1ccccc1` (stereo not given) as the compound, how does the GFP signal change (wild-type ribosome) read?
A: -40.9% (active)

Q: And the OD600 change?
A: -11.5%

Q: What about the RFP signal change of the same compound?
A: -12.2%

Q: With `Cc1ncoc1C(=O)NCC1=C(c2cccc3ccccc23)C[C@@H]2CC[C@H]1N2Cc1ccco1` as the compound, how does the GFP signal change (wild-type ribosome) read?
A: 5.41% (inactive)

Q: What about the OD600 change of the same compound?
A: -0.665%

Q: What about the RFP signal change of the same compound?
A: -7.54%

Q: Which GFP signal change (wild-type ribosome) does the source give for `C/C=C/c1ccc(C2[C@@H]3CN(S(C)(=O)=O)C[C@H]2N3)cc1` (stereo not given in full) here?
A: 0.848% [stronger effect = lower value, DMSO median 0, no signal -100] (inactive)

Q: And the OD600 change?
A: 10.1% [measured here: OD600 growth, DMSO median 0, no signal -100]

Q: What about the RFP signal change of the same compound?
A: 0.743% [measured here: RFP humanized mutant strains, DMSO median 0, no signal -100, concentration not given here]

Q: For `O=S(=O)(c1ccccc1)N1CCC2CCNC2C1` (stereo not given), which GFP signal change (wild-type ribosome) is on record?
A: 32.8% [stronger effect = lower value, DMSO median 0, no signal -100] (inactive)

Q: What about the OD600 change of the same compound?
A: 20.2% [measured here: OD600 growth, DMSO median 0, no signal -100]

Q: And the RFP signal change?
A: 4.31% [measured here: RFP humanized mutant strains, DMSO median 0, no signal -100, concentration not given here]

Q: What does the source list for `O=C(O)[C@H]1[C@H](CO)[C@H]2Cn3c(cccc3=O)[C@@H]1N2C(=O)c1ccccc1`?
A: GFP signal change (wild-type ribosome): 2.42% (inactive); OD600 change: 7.83%; RFP signal change: -1.92%

Q: With `O=C(Cc1ccncc1)N1CCCCN2[C@H](CO)[C@@H](c3ccc(C#CC4(O)CCCC4)cc3)[C@H]2C1` as the compound, how does the GFP signal change (wild-type ribosome) read?
A: 5.65% (inactive)

Q: What about the OD600 change of the same compound?
A: 9.16%

Q: And the RFP signal change?
A: 1.41%

Q: What does the source list for `Clc1ccc([C@@H]2CC3CCC2N3)cn1` (stereo not given in full)?
A: GFP signal change (wild-type ribosome): 0.922% [stronger effect = lower value, DMSO median 0, no signal -100] (inactive); OD600 change: -1.31% [measured here: OD600 growth, DMSO median 0, no signal -100]; RFP signal change: -1.9% [measured here: RFP humanized mutant strains, DMSO median 0, no signal -100, concentration not given here]

Q: What does the source list for `COc1cccc(-c2ccc3n(c2=O)C[C@@H]2[C@@H](CO)[C@H](C(=O)O)[C@H]3N2C(=O)c2cnccn2)c1`?
A: GFP signal change (wild-type ribosome): 0.18% (inactive); OD600 change: 2.71%; RFP signal change: -2.44%

Q: Which GFP signal change (wild-type ribosome) does the source give for `CC(=O)N1C[C@@H]2C(c3ccc(Br)cc3)[C@H](C1)N2C` (stereo not given in full) here?
A: -0.325% [stronger effect = lower value, DMSO median 0, no signal -100] (inactive) and 1.25% [stronger effect = lower value, DMSO median 0, no signal -100] (inactive)

Q: And the OD600 change?
A: 4.6% [measured here: OD600 growth, DMSO median 0, no signal -100] and 7.11% [measured here: OD600 growth, DMSO median 0, no signal -100]

Q: What about the RFP signal change of the same compound?
A: -3.94% [measured here: RFP humanized mutant strains, DMSO median 0, no signal -100, concentration not given here] and 0.471% [measured here: RFP humanized mutant strains, DMSO median 0, no signal -100, concentration not given here]

Q: For `O=C(CN1CCCC1=O)NCCc1ccccc1`, which GFP signal change (wild-type ribosome) is on record?
A: 13.1% (inactive)

Q: What about the OD600 change of the same compound?
A: 9.85%

Q: And the RFP signal change?
A: 2.04%
